From PubChem
NTMT1 inh = NTMT1 methyltransferase inhibition. Q9BV86. NTMT1 MTase-Glo SAH luminescence, purified enzyme. Potency, µM (doses to about 114 µM), usual class: inhibitors. 59,000 compounds, 2.5% hits. AID 1645870; also: nearly all actives have a fitted effect of over 65% in size
Target sequence (Q9BV86 whole entry, looked up): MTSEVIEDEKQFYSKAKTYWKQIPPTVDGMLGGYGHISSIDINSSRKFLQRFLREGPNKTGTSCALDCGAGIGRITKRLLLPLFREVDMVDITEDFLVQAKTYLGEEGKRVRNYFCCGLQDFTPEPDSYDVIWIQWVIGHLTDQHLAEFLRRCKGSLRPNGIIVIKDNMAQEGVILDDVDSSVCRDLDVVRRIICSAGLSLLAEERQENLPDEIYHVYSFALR
GALC G270D act = galactocerebrosidase G270D activity enhancement, cell-based; Potency, µM (top dose mostly 57.5 µM), most hits filed as activators; 45,000 compounds, 0.1% hits; P54803; 145M-Twi-hGALC-G270D cells (Twitcher mouse brain line with human GALC G270D), HMU-beta-Gal fluorescence, 48 h; also: nearly all actives have a fitted effect of over 65% in size
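Brain-derived Twitcher mouse 145M-Twi cells stably expressing human GALC-G270D or wild-type GALC, treated live, then residual GALC activity read by fluorescence of HMU-b-Gal substrate (0.1 mM final) in citrate-phosphate buffer pH 5.2 with sodium taurocholate. Signal increase indicates enhancement.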
FH mod = Identification of activators of human fumarate hydratase by quantitative high-throughput screening. FH coupled MDH/diaphorase resazurin fluorescence, 15 min. 54,000 compounds, 0.22% hits. Fumarate hydratase, mitochondrial (Homo sapiens), P07954. Potency, µM (titrated, usually from 79.9 µM), most hits filed as inhibitors; also: the screen sought activators but most active calls are inhibition curves; nearly all actives have a fitted effect of over 45% in size
GPR32 ag = agonists of human resolvin D1 receptor DRV1 (GPR32); AID 1346428; activation, % at 76.9 µM; CHO-K1 GPR32 beta-arrestin PathHunter luminescence, 90 min; zero percent set by DMSO-only wells; O75388; 48,000 compounds, 2.5% hits;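 active = activation of at least 60% and not above a set upper limit, about 1 call in 100 departs from these limits; inconclusive = activation of 40% to 60%, or above that upper limit; inactive = activation under 40%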
Target sequence (O75388 whole entry, looked up): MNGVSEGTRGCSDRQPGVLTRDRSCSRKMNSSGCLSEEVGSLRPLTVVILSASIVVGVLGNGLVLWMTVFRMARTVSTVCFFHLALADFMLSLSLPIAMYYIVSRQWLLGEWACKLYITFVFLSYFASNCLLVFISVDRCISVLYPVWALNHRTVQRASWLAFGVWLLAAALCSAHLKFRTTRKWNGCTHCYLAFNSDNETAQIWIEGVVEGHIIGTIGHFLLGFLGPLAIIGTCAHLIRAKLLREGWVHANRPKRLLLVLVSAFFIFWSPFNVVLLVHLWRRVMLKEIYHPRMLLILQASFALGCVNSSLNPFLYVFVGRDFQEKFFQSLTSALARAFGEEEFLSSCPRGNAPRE
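Readings come from a cell-based beta-arrestin complementation format: CHO-K1 GPR32 stable cells (2,500/well) treated 90 min with compounds, then beta-Gal substrate added for 1 h before chemiluminescence imaging.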
HTT prom inh = inhibitors of huntingtin promoter activity; HEK293 HTT promoter firefly luciferase reporter, 24 h; Potency, µM (top dose mostly 57.5 µM), hits mostly inhibitors; 48,000 compounds, 0.93% hits; AID 1508623; also: nearly all actives have a fitted effect of over 50% in size
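HEK293 Fluc reporter, 2,500 cells/well, 24 h pre-culture; cpds up to 57.5 uM final, 24 h 37 degrees C; Dual-Glo, 10 min RT; normalized vehicle = 0%, zero RLU = -100%.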
HTT-AS promoter = HTT-AS promoter activation. HEK293 HTT-AS promoter firefly luciferase reporter, 24 h; response scale: percent change from vehicle, -100% = no light. Potency, µM (top dose mostly 57.5 µM), most hits filed as activators. 48,000 compounds, 0.24% hits. AID 1508624; also: nearly all actives have a fitted effect of over 55% in size
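Firefly luciferase readout (Dual-Glo, 10 min RT) after 24 h, 37 °C compound exposure (final up to 57.5 uM) of HEK293 reporter cells cultured 24 h beforehand; PTC124 at 50 uM final as control inhibitor; activity scaled vehicle 0%, zero RLU -100%.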
Numbers stand for hits; i = inactive; ? = inconclusive; nt = not tested or not shown; ! = not active in a repeat; [ ] = dose if it differs, or a comment. Most compounds without a hit are left out; they make up all but 4.7% or so of the library. Unless noted, calls follow the shape of the dose curve; as a rule, active = well fitted curve in the direction sought with a large enough effect; inconclusive = small, poorly fitted or top-dose-only effect, or another doubt; inactive = no such curve, though single readings can be large; an effect the other way counts as inactive or inconclusive.

SMILES | NTMT1 inh | GALC G270D act | FH mod | GPR32 ag | HTT prom inh | HTT-AS promoter
CC(=O)c1cccc(NC(=O)CN2C=NS(=O)(=O)c3ccc(C)cc32)c1 | i | i | i | i | i | i
CC(C)Oc1cccc(NC(=O)C2CCN(S(=O)(=O)Cc3ccccc3)CC2)c1 | nt | nt | nt | i | nt | nt
Cc1ccc(CCNc2ncnc3onc(C)c23)cc1 | i | i | i | 96.8 | ? | i
CC(NC(=O)CCCn1c(=O)c2cccn2c2cccnc21)c1ccccc1 (stereo not given) | 89.1µM | i | i | i | i | i
Cc1ccc(S(=O)(=O)N2CCC(c3ccncc3)CC2)c(C)c1 | ? | i | i | i | 16µM | i
Cc1ccc(S(=O)(=O)Nc2cccc3cccnc23)c([N+](=O)[O-])c1 | i | nt | nt | nt | nt | nt
CCOc1ccc(CCNc2ncnc3onc(C)c23)cc1OCC | i | i | i | 63.5 | ? | i
N#Cc1cccc(Nc2ncc(-c3cccc4ccccc34)o2)c1 | i | nt | nt | nt | nt | nt
CCOc1ccccc1NC(=O)Cn1ccn(Cc2ccc(C)cc2)c(=O)c1=O | 89µM | i | i | i | i | i
Cn1c(SCc2ccc(F)cc2)nc2ccc(C(=O)NCc3ccc(F)cc3)cc21 | i | i | i | i | 25µM | i
CC(CCC1(O)OC2CC3C4CCC5CC(O[C@@H]6O[C@H](CO)[C@@H](O)[C@H](O)[C@H]6O[C@@H]6O[C@@H](C)[C@H](O)[C@@H](O)[C@H]6O)C(O)CC5(C)C4CCC3(C)C2C1C)CO[C@@H]1O[C@H](CO)[C@@H](O)[C@H](O)[C@H]1O (stereo not given in full) | i[12.6 µM] | nt | i | nt | nt | nt
CCc1ccc(N(C)S(=O)(=O)c2ccc3[nH]cc(C(=O)NCC4CCCO4)c(=O)c3c2)cc1 (stereo not given) | i | i | ? | 110 | ? | i
O=C(CN1C=NS(=O)(=O)c2ccc(C(F)(F)F)cc21)Nc1cccc(C(F)(F)F)c1 | i | i | i | 99 | i | i
COc1ccc(-c2nc3ccccc3o2)cc1NC(=O)c1cccnc1 | i | i | i | 86 | i | i
CCc1ccccc1-n1c(N)c(C(=O)OC)c2nc3ccccc3nc21 | i | 25.1µM | i | i | i | i
C=C1C(OC(=O)/C(C)=C\C)[C@@]23CCC4[C@@](C)(CCC[C@@]4(C)C(=O)O)C2CC[C@H]1C3OC(C)=O (stereo not given in full) | i | nt | i | nt | nt | nt
COc1ccc(C2CC(=O)c3c([nH]c(C(=O)OC4CCCCCC4)c3C)C2)cc1OC (stereo not given) | 89µM | i | i | i | ? | i
CCCCN(C)CC(O)Cn1cc(/C=C/C(=O)c2ccc(C)cc2)c2ccccc21 (stereo not given) | ? | i | i | 65 | ? | i
CC(C)n1nc(Cc2cccc3ccccc23)c2c(N)ncnc21 | ? | nt | i | nt | nt | nt
COc1ccccc1CNC(=O)CCc1c(C)nc2cc(-c3ccccc3OC)nn2c1C | i | i | i | i | ? | i
Clc1ccc(C(c2ccccc2)c2c[nH]c3ccccc23)s1 (stereo not given) | i | i | ? | 107 | i | i
CCN(CC)CCCNC(=O)c1ccc2c(c1)sc1nc(-c3ccc(C)cc3)cn12 | 50.1µM | i | i | i | i | i
COc1ccc(Nc2ncnc3c2nc2n3CCCCC2)cc1 | i | i | i | 76.9 | i | ?
CCc1ccc(NC(=O)Cn2c(=O)oc3cc(S(=O)(=O)N4CCCCCC4)ccc32)cc1 | i | i | i | i | ? | i
Cc1ccc(C)c2sc(N3CCN(C(=O)c4ccco4)CC3)nc12 | i | i | i | 87.8 | i | i
SMILES | NTMT1 inh | GALC G270D act | FH mod | GPR32 ag | HTT prom inh | HTT-AS promoter
CC(=O)O[C@@H]1[C@H](OC(C)=O)C[C@@]2(C)C(CC[C@@H](C)[C@]23Cc2c(O)cc4c(c2O3)CN([C@@H](CCC(=O)O)C(=O)O)C4=O)C1(C)C (stereo not given in full) | i[12.6 µM] | nt | i | nt | nt | nt
COc1ccc2c(c1O)OC(C)(C)c1c-2ccc2c1C(=O)N(c1ccc(C(=O)c3ccccc3)cc1)C2=O | i | nt | i | nt | nt | nt
Cc1cc(C)c2sc(N3CCN(C(=O)C4CC4)CC3)nc2c1 | 79.4µM | i | i | i | i | ?
Cc1cncc2cccc(S(=O)(=O)N3CCCNC[C@@H]3C)c12 | 79µM | nt | i | nt | nt | nt
Clc1ccc(-c2noc3ncnc(NCCc4ccccc4)c23)cc1 | i | i | i | i | i | i
Cc1ccc(C)c(N2CCN(C(=O)C3CCCN(S(=O)(=O)c4cccc5nonc45)C3)CC2)c1 (stereo not given) | i | i | i | i | ? | i
O=C(O)c1ccccc1NC(=O)N1CCC(c2ccccc2C(F)(F)F)CC1 | i | nt | i | nt | nt | nt
O=C(c1cc(-c2cccc(Cl)c2)on1)N1CCCCC1 | nt | nt | nt | 66 | nt | nt
CC1=C(C(=O)Nc2nc3ccccc3s2)C2(CCCC2)N=C(Nc2nc3ccccc3o2)N1 | i | nt | nt | nt | nt | nt
C[n+]1c2cc(N)ccc2cc2ccc(N)cc21 (tested in a mixture with another compound) | 39.8µM | i | i | i | i | i
Cc1cc(S(=O)(=O)Nc2ccc(O)c(Sc3nc4ccccc4s3)c2)ccc1Cl | i | i | ? | 101.0 | i | i
C#Cc1cccc(Nc2nc3cc(C(=O)O)ccc3c3cncnc23)c1 | 25.1µM | nt | ? | nt | nt | nt
CCOCCCNc1ncnc2c1cnn2-c1ccc(C)c(C)c1 | ? | i | i | 89.3 | i | ?
CCn1c(=O)c(-c2ccc(Cl)cc2Cl)cc2cnc(Nc3ccc(N4CCNCC4)c(F)c3)nc21 | 50µM! | nt | i | nt | nt | nt
Cc1cccc(-c2nc(CCNC(=O)Cc3ccc(F)cc3)cs2)c1 | i | i | i | i | i | i
COc1cc2c(cc1O)[C@H](c1ccc(O[C@@H]3O[C@H](CO)[C@@H](O)[C@H](O)[C@H]3O)c(OC)c1)[C@@H](CO)[C@](O)(CO)C2 | i | nt | i | nt | nt | nt
Cc1cc(O)c(-c2ccnc3cc(-c4ccccc4)nn23)cc1Cl | ? | i | i | 90 | i | i
CCOc1ccc(Nc2oc(-c3ccc(COc4ccc(OC)cc4)o3)nc2C#N)cc1 | i | i | i | 86 | i | i
Fc1cccc(-c2nc(-c3ccncc3)no2)c1 | i | i | i | i | i | 4µM
CCOC(=O)c1ccc(N2C(=O)c3n[nH]c(-c4cccs4)c3C2c2ccc(CC)cc2)cc1 (stereo not given) | i | i | ? | i | 20µM | i
C[C@H]1CNCCCN1S(=O)(=O)c1cccc2cncc(F)c12 | i | nt | nt | nt | nt | nt
Cc1cccc(C(=O)Nc2nnc(S(=O)(=O)N3CCC(C)CC3)s2)c1 | i | i | i | 69 | i | i
O=C(NCCc1ccccc1)c1c[nH]c2ccc(S(=O)(=O)Nc3ccc(F)cc3F)cc2c1=O | i | i | i | 100.0 | i | i
Cc1cnc(-c2ccccc2C(C)C)nc1NCC1CCN(C2COC2)CC1 | i | nt | nt | nt | nt | nt
O=C(CSc1nc2ccncc2[nH]1)Nc1ccccc1C(F)(F)F | i | i | i | i | ? | i
